The nature of assay [1]: ATG_PBREM_CIS: Attagene CIS-FACTORIAL HepG2 Assay for human Phenobarbital-responsive Enhancer Module (PBREM) (AID 2282955). Particulars: HepG2 PBREM cis-reporter, Attagene multiplexed transcription; actives raise or lower the signal. The essentials:
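Readout: reporter mRNA, fluorescent RT-PCR fragments separated by capillary electrophoresis. System: HepG2 transiently transfected with cis-regulated reporter units. Exposure: 24 h. Analysis: bidirectional, DMSO baseline.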

Assay [2] deals with Paired box protein Pax-6 (Homo sapiens) (UniProt P26367). Briefly: ATG_Pax6_CIS: Attagene CIS-FACTORIAL HepG2 Assay for human Paired Box 6 (PAX6) (AID 2282956). Particulars: HepG2 CIS-FACTORIAL PAX6 reporter transcription, RNA readout; actives raise or lower the signal. The essentials:
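DMSO-referenced bidirectional fits of reporter mRNA fluorescence; HepG2 with transient cis-promoter MRTUs, 24 h post-dose, RT-PCR plus capillary electrophoresis detection.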

Assay [3] in a line: ATG_PXRE_CIS: Attagene CIS-FACTORIAL HepG2 Assay for human Pregnane X Receptor Element (PXRE) (AID 2282957). Particulars: HepG2 Attagene CIS-FACTORIAL PXRE reporter, mRNA; actives raise or lower the signal. The method, boiled down: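 Bidirectional activity, baselined to DMSO, derived from reporter mRNA fluorescence (RT-PCR plus capillary electrophoresis) in HepG2 cells bearing cis-promoter reporter units, 24 h exposure.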

Assay [4] is described as follows: ATG_RORE_CIS: Attagene CIS-FACTORIAL HepG2 Assay for human RAR-related Orphan Receptor Element (RORE) (AID 2282959). Particulars: HepG2 Attagene cis-factorial RORE reporter, mRNA; actives raise or lower the signal. The essentials: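 Measured here: transcript induction of a cis-regulated reporter in HepG2 cells transiently transfected via FuGene 6. After 24 h, RNA was processed by RT-PCR and fluorescent capillary electrophoresis; DMSO defined baseline activity.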

Assay [5] is described as follows: ATG_Sox_CIS: Attagene CIS-FACTORIAL HepG2 Assay for human SRY-box transcription factor (SOX) (AID 2282960). Particulars: HepG2 Attagene cis-factorial SOX reporter, mRNA; actives raise or lower the signal. The essentials: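 Using transiently transfected HepG2 cells, reporter transcription driven by cis elements was assessed 24 h after dosing. Signal was fluorescence of capillary-separated RT-PCR products, with DMSO defining baseline activity.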

Assay [6] concerns the target Transcription factor Sp1 (Homo sapiens) (UniProt P08047). Briefly: ATG_Sp1_CIS: Attagene CIS-FACTORIAL HepG2 Assay for human Specificity Protein 1 (Sp1) (AID 2282961). Particulars: HepG2 Sp1 cis-reporter transcription, actives raise or lower the signal. The essentials: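 After transient transfection of HepG2 cells with cis-promoter reporter units and 24 h chemical treatment, reporter transcripts were quantified by RT-PCR and capillary electrophoresis fluorescence. Gain- and loss-of-signal fitted against DMSO.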

Assay [7] is described as follows: ATG_SREBP_CIS: Attagene CIS-FACTORIAL HepG2 Assay for human Sterol Regulatory Element Binding (SREBP) (AID 2282962). Particulars: HepG2 Attagene cis-factorial SREBP reporter, mRNA; actives raise or lower the signal. The method, boiled down:
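In this cis-format assay, HepG2 liver cells express reporters controlled by promoter elements responsive to native transcription factors. Exposure lasts 24 h; reporter mRNA fluorescence from capillary electrophoresis gives the signal, fitted bidirectionally against DMSO.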

Assay [8] concerns the target Signal transducer and activator of transcription 3 (Homo sapiens) (UniProt P40763). Briefly: ATG_STAT3_CIS: Attagene CIS-FACTORIAL HepG2 Assay for human Signal Transducer and Activator of Transcription 3 (STAT3) (AID 2282963). Particulars: HepG2, Attagene cis-factorial STAT3 reporter transcription; actives raise or lower the signal. The method, boiled down:
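Cis-factorial format: endogenous transcription factors in HepG2 drive transfected reporter units. After 24 h treatment, reporter RNA was reverse-transcribed, amplified, FAM-labelled and HpaI-digested before CE analysis; activity scored in both directions against DMSO.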

A short description of assay [9]: ATG_TA_CIS: Attagene CIS-FACTORIAL HepG2 Assay for human TA Basal Promoter (AID 2282964). Particulars: HepG2 Attagene CIS-factorial TA basal promoter reporter; actives raise or lower the signal. The method, boiled down:
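Cis-factorial format in HepG2: reporters report endogenous factors, not chimeric Gal4 fusions. After 24 h treatment, reporter transcripts were measured by RT-PCR-capillary electrophoresis fluorescence, analysed bidirectionally versus DMSO.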

Assay [10] can be described thus: ATG_TCF_b_cat_CIS: Attagene CIS-FACTORIAL HepG2 Assay for human T-Cell-Factor with beta-catenin (TCF/b-cat) (AID 2282965). Particulars: HepG2 TCF/beta-catenin cis-reporter transcription, actives raise or lower the signal. The method, boiled down: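 Endogenous transcription factor activity is captured through cis-promoter reporter constructs transiently introduced into human HepG2 liver cells. Induced reporter mRNA is measured after 24 h and fitted bidirectionally relative to DMSO.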

The nature of assay [11]: ATG_TAL_CIS: Attagene CIS-FACTORIAL HepG2 Assay for human TAL Basal Promoter (AID 2282966).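 Note: background control endpoint measuring basal TAL promoter reporter mRNA not a specific factor.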 Particulars: HepG2 Attagene cis-factorial TAL promoter reporter; actives raise or lower the signal. The method, boiled down:
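Human hepatoma HepG2 cells, transfected with promoter-regulated reporter units, were treated 24 h. Reporter transcript levels, measured through RT-PCR and capillary electrophoresis, were fitted for gain or loss relative to DMSO.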

The nature of assay [12]: ATG_TGFb_CIS: Attagene CIS-FACTORIAL HepG2 Assay for human Transforming Growth Factor (TGF) (AID 2282967). Particulars: HepG2 Attagene CIS TGFb reporter, mRNA transcription; actives raise or lower the signal. The essentials: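 Multiplexed cis-reporter HepG2 system, 24 h treatment; mRNA induction read by fluorescence after RT-PCR and CE; DMSO negative control, bidirectional curve fitting.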

The nature of assay [13]: ATG_VDRE_CIS: Attagene CIS-FACTORIAL HepG2 Assay for human Vitamin D Receptor Element (VDRE) (AID 2282968). Particulars: HepG2 VDRE cis-reporter transcription, actives raise or lower the signal. The method, boiled down: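 Measures endogenous factor activity through cis-element-driven reporter transcripts in transiently transfected HepG2. Cells are treated 24 h; reporter mRNA is quantified by RT-PCR and capillary electrophoresis; fitting is bidirectional.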

For assay [14], the target named is Nuclear receptor subfamily 1 group I member 3 (Homo sapiens) (UniProt Q14994). Briefly: ATG_CAR_TRANS: Attagene TRANS-FACTORIAL HepG2 Assay for human Constitutive Androstane Receptor (CAR) (AID 2282969; active = hit-call score of the fitted dose curve at least 0.9, where 1 is the maximum;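 note: activators raise reporter mRNA above DMSO so AC50 marks induction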). Particulars: HepG2 Attagene TRANS-FACTORIAL CAR reporter. The method, boiled down:
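Signal is reporter mRNA induction relative to DMSO, measured 24 h after dosing by RT-PCR with fluorescent primer extension and capillary electrophoresis. Human HepG2 liver cells carried transiently transfected chimeric NR-Gal4/GAL4-UAS reporter constructs.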

Assay [15] concerns the target Estrogen receptor (Homo sapiens) (UniProt P03372). Briefly: ATG_ERa_TRANS: Attagene TRANS-FACTORIAL HepG2 Assay for human Estrogen Receptor alpha (ERa) (AID 2282970; active = hit-call score of the fitted dose curve at least 0.9, where 1 is the maximum). Particulars: HepG2 Attagene TRANS ERa GAL4 reporter, mRNA. The method, boiled down:
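Signal derives from fluorescence of labelled reporter PCR fragments separated by capillary electrophoresis. HepG2 cells transiently carrying multiple GAL4-UAS reporter units were treated 24 hours, and induction above DMSO baseline was fitted as activity.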

The target of assay [16] is X-box-binding protein 1 (Homo sapiens) (UniProt P17861). Briefly: ATG_Xbp1_CIS: Attagene CIS-FACTORIAL HepG2 Assay for human X-box Binding Protein 1 (XBP1) (AID 2282972). Particulars: HepG2 XBP1 cis-element reporter, Attagene multiplex; actives raise or lower the signal. The method, boiled down:
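Changes in reporter transcript abundance, read by RT-PCR and capillary electrophoresis, reflect endogenous transcription factor activity. Transfected HepG2 cells received compound for 24 hours; DMSO defined baseline for bidirectional analysis.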

The nature of assay [17]: ATG_GAL4_TRANS: Attagene TRANS-FACTORIAL HepG2 Assay for GAL4 (Internal Marker) (AID 2282976; active = hit-call score of the fitted dose curve at least 0.9, where 1 is the maximum). Particulars: HepG2 Attagene TRANS GAL4 internal marker reporter. The essentials: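 Liver HepG2 line bearing multiplexed GAL4-UAS reporter constructs; 24 h chemical treatment. Transcripts were quantified as fluorescent fragments on capillary electrophoresis after RT-PCR and HpaI cut, with activity fitted upward from DMSO.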

A short description of assay [18]: ATG_M_19_TRANS: Attagene TRANS-FACTORIAL HepG2 Assay for M19 Transcription Factor (Internal Marker) (AID 2282974; active = hit-call score of the fitted dose curve at least 0.9, where 1 is the maximum). Particulars: HepG2 Attagene TRANS-FACTORIAL M19 internal marker reporter. The method, boiled down:
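Gain-of-signal in reporter mRNA, relative to DMSO, was scored from capillary electrophoresis fluorescence. HepG2 cells carried transiently transfected multiple reporter transcription units and were incubated with test chemicals for 24 h.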

Records with an inconclusive call do not appear. Active and inactive are the calls of the source. Rule for the calls, unless noted: active = hit-call score of the fitted dose curve at least 0.9, where 1 is the maximum; inactive = score below 0.9.

Chain of Estrogen receptor (Homo sapiens) (P03372 whole entry, looked up, the tested form may be a part): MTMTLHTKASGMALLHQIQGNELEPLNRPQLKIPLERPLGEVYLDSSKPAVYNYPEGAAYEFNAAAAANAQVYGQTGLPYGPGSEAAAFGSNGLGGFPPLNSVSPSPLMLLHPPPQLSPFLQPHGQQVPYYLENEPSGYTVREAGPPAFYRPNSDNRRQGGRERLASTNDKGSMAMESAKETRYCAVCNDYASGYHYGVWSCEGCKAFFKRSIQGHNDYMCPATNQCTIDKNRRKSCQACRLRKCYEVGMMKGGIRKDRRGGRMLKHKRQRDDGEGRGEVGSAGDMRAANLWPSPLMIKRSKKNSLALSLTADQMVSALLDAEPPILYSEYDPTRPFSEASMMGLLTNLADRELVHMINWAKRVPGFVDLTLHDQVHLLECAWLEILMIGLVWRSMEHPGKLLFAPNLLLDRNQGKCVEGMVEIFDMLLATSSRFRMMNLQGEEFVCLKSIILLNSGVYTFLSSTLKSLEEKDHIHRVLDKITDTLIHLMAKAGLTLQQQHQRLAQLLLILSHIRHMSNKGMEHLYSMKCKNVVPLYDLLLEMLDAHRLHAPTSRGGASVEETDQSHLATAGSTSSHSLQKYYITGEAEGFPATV
Chain of Signal transducer and activator of transcription 3 (Homo sapiens) (P40763 whole entry, looked up): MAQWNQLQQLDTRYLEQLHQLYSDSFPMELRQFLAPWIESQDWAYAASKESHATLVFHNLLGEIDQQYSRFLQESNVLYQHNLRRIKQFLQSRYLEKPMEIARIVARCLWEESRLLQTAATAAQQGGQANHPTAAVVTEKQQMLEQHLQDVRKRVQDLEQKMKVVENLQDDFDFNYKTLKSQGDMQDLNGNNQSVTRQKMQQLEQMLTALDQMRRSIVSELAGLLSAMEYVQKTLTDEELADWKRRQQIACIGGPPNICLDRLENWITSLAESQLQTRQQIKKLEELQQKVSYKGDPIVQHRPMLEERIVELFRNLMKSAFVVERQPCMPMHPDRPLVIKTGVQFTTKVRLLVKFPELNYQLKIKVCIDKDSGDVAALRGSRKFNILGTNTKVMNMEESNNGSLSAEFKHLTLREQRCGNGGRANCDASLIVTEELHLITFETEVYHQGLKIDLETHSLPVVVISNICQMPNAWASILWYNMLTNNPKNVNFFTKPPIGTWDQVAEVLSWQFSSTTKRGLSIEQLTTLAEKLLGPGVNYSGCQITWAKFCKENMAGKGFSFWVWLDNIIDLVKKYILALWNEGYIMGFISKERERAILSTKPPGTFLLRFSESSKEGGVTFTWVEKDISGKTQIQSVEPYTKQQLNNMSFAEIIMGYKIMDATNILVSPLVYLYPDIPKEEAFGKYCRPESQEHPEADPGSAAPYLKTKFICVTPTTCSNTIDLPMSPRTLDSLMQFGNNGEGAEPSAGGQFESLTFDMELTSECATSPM
Chain of Paired box protein Pax-6 (Homo sapiens) (P26367 whole entry, looked up): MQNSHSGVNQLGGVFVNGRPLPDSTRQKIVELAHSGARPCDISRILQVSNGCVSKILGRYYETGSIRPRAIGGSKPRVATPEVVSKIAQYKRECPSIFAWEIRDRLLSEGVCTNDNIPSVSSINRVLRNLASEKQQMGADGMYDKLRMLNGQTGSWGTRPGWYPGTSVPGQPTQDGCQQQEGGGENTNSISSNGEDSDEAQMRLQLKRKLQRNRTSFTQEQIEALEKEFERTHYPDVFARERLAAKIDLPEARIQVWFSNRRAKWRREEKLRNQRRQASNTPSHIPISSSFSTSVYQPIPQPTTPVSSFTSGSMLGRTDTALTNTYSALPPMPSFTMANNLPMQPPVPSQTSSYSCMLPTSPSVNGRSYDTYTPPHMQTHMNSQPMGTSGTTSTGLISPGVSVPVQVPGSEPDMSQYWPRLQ
Chain of X-box-binding protein 1 (Homo sapiens) (P17861 whole entry, looked up): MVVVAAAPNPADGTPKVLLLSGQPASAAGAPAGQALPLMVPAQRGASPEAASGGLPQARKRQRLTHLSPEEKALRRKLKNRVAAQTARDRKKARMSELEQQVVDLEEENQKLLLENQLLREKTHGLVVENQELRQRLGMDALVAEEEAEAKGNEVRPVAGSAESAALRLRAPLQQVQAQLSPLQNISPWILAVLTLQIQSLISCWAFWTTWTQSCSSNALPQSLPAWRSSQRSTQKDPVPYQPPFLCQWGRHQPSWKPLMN
Chain of Nuclear receptor subfamily 1 group I member 3 (Homo sapiens) (Q14994 whole entry, looked up, the tested form may be a part): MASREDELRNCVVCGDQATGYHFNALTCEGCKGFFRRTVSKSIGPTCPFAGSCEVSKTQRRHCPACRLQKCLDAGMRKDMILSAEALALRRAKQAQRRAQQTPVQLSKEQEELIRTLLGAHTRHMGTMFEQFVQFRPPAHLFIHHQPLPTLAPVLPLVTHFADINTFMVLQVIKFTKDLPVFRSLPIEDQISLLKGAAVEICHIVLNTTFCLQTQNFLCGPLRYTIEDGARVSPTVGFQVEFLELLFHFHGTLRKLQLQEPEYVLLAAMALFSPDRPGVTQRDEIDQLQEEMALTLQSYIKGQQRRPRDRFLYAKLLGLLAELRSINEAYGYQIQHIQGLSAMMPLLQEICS
Chain of Transcription factor Sp1 (Homo sapiens) (P08047 whole entry, looked up): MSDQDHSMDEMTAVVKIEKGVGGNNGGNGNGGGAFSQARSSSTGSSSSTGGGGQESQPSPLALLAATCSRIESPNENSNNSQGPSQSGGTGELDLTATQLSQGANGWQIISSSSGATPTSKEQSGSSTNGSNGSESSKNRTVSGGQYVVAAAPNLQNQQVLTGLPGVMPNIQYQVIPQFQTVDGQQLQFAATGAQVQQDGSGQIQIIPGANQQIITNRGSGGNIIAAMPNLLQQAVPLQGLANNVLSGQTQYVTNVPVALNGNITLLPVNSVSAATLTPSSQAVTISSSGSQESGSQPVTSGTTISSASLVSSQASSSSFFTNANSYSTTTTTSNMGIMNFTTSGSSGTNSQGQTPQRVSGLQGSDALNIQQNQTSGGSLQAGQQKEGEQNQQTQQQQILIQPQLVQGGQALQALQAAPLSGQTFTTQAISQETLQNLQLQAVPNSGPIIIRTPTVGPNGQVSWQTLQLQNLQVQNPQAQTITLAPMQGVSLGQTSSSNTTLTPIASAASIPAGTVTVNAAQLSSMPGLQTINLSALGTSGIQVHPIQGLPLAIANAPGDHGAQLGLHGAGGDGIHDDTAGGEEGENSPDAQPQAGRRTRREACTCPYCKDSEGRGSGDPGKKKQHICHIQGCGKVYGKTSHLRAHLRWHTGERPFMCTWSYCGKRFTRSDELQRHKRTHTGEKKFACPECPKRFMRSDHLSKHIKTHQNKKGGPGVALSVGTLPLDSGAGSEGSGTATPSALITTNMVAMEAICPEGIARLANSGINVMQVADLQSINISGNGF

As for `CCCCCCCOC(=O)c1ccc(O)cc1`, the outcome in [1], in assay [2], in assay [3], in [4], in assay [7] and in [8] was inactive. Also, the molecule was called inactive in assay [9], in assay [10], in assay [11], in assay [12], in assay [13] and in [14]. Moreover, in [17], the molecule was called inactive. Besides, the AC50 in assay [5] is 33.4 µM (active); in [6], 33.4 µM (active); in assay [15] it was 8.4 µM (active); in assay [16] it was 45.1 µM (active).

For `O=C1CCCCCCCCCCCN1`, the outcome in assay [1], in assay [2], in assay [4], in assay [5], in [6] and in assay [7] was inactive. The molecule was classed as inactive in assay [8], in [10], in assay [11], in assay [12], in assay [14] and in assay [15]. The outcome in assay [16] and in assay [17] was inactive. Also, the AC50 in assay [3] was 8.77 µM (active).

Regarding `CCCCOCC(C)O` (stereo unspecified), the result in assay [1], in [2], in [3], in assay [4], in assay [5] and in assay [6] was inactive. The result in assay [7], in assay [8], in assay [9], in assay [10], in assay [11] and in assay [12] was inactive. Also, the molecule was classed as inactive in [14], in assay [15] and in assay [16].

For `CC1(C)CC(O)CC(C)(C)N1[O]`, the result in assay [1], in assay [2], in assay [3], in [4], in assay [5] and in [6] was inactive. Also, the outcome in assay [7], in assay [8], in assay [10], in assay [11], in assay [12] and in assay [16] was inactive. The molecule was called inactive in [17].

For the molecule `CC(C)(c1ccccc1)c1ccc(Nc2ccc(C(C)(C)c3ccccc3)cc2)cc1`, the outcome in [1], in [2], in assay [4], in assay [5], in [6] and in assay [7] was inactive. In addition, the call in [8], in assay [9], in assay [10], in [11], in assay [14] and in [15] was inactive. In addition, the result in [16] and in assay [18] was inactive. Further, the AC50 in [3] was 2.03 µM (active).

For the molecule `C=CC(=O)NC(C)(C)C`, the outcome in assay [1], in assay [2], in assay [4], in assay [5], in assay [6] and in [7] was inactive. Moreover, the molecule was classed as inactive in assay [8], in assay [9], in assay [10], in assay [11], in assay [13] and in [14]. In addition, the outcome in assay [15] and in assay [16] was inactive. The AC50 in assay [3] is 26.9 µM (active).

For the molecule `CC(C)c1cccc(C(C)C)c1N`, the result in [1], in [2], in assay [4], in assay [5], in assay [6] and in assay [7] was inactive. In addition, the result in assay [8], in assay [9], in [10], in assay [11], in [13] and in assay [15] was inactive. The outcome in assay [16], in [18] and in assay [17] was inactive. The AC50 in [3] was 29.5 µM (active).

What is called AC50 is the concentration at which the activity in the assay is half-maximal.

The values above are taken from PubChem BioAssay (EPA / NIEHS).
